Bead autofluor: flagged as autofluorescent in microsphere protease counterscreen; compound autofluorescence counterscreen, microsphere flow cytometry; stronger effect = higher value; fluorescence intensity (concentration not given with the values); 360,000 tested, 3.1% active; AID 624483; in the data active = fluorescence intensity above about 16000; inconclusive = no clear call, values can overlap the other calls
SARS 3CLpro inh: SARS-CoV 3CLpro protease inhibitors, primary screen, biochemical, quenched FRET. Replicase polyprotein 1ab (Severe acute respiratory syndrome coronavirus), P0C6X7. AID 1706, 2009. inhibition, % at 6 µM. 290,000 tested, 0.14% active. recombinant SARS-CoV 3CLpro, quenched FRET peptide cleavage; in the data active = inhibition above about 12%
BoNT F protease: BoNT/F light chain protease inhibitors, primary screen, biochemical, flow cytometry, MLPCN library; Botulinum neurotoxin type F light chain protease (Clostridium botulinum); Multiplex microsphere protease cleavage assay; inhibition, % at 10 µM; 360,000 tested, 0.22% active; AID 588497, 2011; in the data active = inhibition above about 35%, passing the limit was not always enough; inconclusive = no clear call, values can overlap the other calls
BoNT A protease: BoNT/A light chain protease inhibitors, primary screen, biochemical, flow cytometry, MLPCN library | multiplex microsphere protease substrate cleavage | inhibition, % at 10 µM | 360,000 tested, 0.17% active | Botulinum neurotoxin type A light chain protease (Clostridium botulinum A str. ATCC 3502)
Anthrax LF prot: Bacillus anthracis LF protease inhibitors, primary screen, biochemical, multiplex microsphere, MLPCN library | multiplex microsphere protease cleavage assay | inhibition, % at 10 µM | Lethal factor (Bacillus anthracis), P15917 | 360,000 tested, 0.12% active | AID 588501, 2011
Numbers stand for hits; . = inactive; ? = inconclusive; / = no result given. This is a sample that favours compounds with a hit; in the whole collection about 3.5% have one here. Rule as the data show it, unless noted: active = inhibition above about 30%; inconclusive = no clear call, values can overlap the other calls; inactive = below that.

SMILES	Bead autofluor	SARS 3CLpro inh	BoNT F protease	BoNT A protease	Anthrax LF prot
CCc1nnc(NC(=O)CSc2nnc(-c3cc4ccccc4cc3O)n2CC)s1	.	.	.	.	.
Cn1c(N2CCCCC2)nc2c1c(=O)[nH]c(=O)n2C	16214	.	.	.	.
O=C(Nc1ccccc1C(=O)N1CCOCC1)C1CCCO1 (centres undefined)	19285	.	.	.	.
CSC1=C(C#N)C(c2ccc(Cl)cc2)C2=C(CC(C)(C)CC2=O)N1 (centres undefined)	23927	/	.	.	.
Cc1ccccc1C(=O)NNC(=O)/C=C\C(=O)O	.	.	.	.	.
COc1ccc(S(=O)(=O)N2CCC(C(=O)NCC3CCCO3)CC2)cc1 (centres undefined)	20959	.	.	.	.
COC(=O)c1ccccc1OCCN1CCCCCC1	.	.	.	.	.
CN(CCc1ccccn1)Cc1ccc(Cl)cc1	20900	.	.	.	.
CCOC(=O)N1CCN(C(=O)CSCC(=O)Nc2nc(-c3ccc(Cl)s3)cs2)CC1	22328	.	.	.	.
Cc1cc(C)c(C)c(S(=O)(=O)NCC(=O)N2CCCC2)c1C	20412	.	.	.	.
CC(=NCCCN1CCCCC1)c1c(O)n(Cc2ccccc2)c(=O)[nH]c1=O	.	.	.	.	.
CCOC(=O)COc1ccc2c(c1)C(=O)CC(C)(C)O2	21356	.	.	.	.
COc1ccc(/C=N/N2CCN(c3ccncc3S(=O)(=O)N3CCCCC3)CC2)cc1	.	.	.	.	.
Cc1c(C(=O)NCCC#N)sc(=O)n1Cc1ccc(C(=O)N(C)C)cc1	.	/	.	.	.
Cc1cc(=O)[nH]c2c(C)cc(S(=O)(=O)NCc3ccccc3)cc12	.	.	.	.	.
COc1ccccc1C(=O)COC(=O)CCCN=C1NS(=O)(=O)c2ccccc21	.	/	?	.	.
N#CCSc1nc2ccc(N3CCCCC3)cc2c(=O)n1Cc1ccccc1	29809	.	.	.	.
CC(=NCCCn1ccnc1)c1c(O)n(Cc2ccccc2)c(=O)[nH]c1=O	20727	.	.	.	.
CN(CC(=O)NCc1ccco1)S(=O)(=O)c1ccc2c(c1)n(C)c(=O)c(=O)n2C	24204	.	.	.	.
Cc1nc(CCNC(=O)C2CCC(=O)N(CCc3cccc(F)c3)C2)sc1C (centres undefined)	.	.	.	.	.
COC(=O)Nc1sc2c(c1C(=O)NCc1ccco1)CCC2	20826	.	.	?	.
COc1ccc(-n2cnnc2SCC(=O)N(C)C2CCS(=O)(=O)C2)cc1 (centres undefined)	23013	.	.	.	.
CC1CN1c1cc2c(c3c1ccn3C)C1CCC2C1 (centres undefined)	.	/	.	.	.
COc1ccc2oc(C)c(C(=O)c3ccccc3)c2c1	.	/	?	.	.
COc1ccc(C(=O)NCCc2nnc(SCC(=O)Nc3ccccc3C(C)C)n2C)cc1	20025	.	.	.	.
SMILES	Bead autofluor	SARS 3CLpro inh	BoNT F protease	BoNT A protease	Anthrax LF prot
CC(C)NS(=O)(=O)c1ccc(OCC(=O)Nc2ccccc2F)cc1	.	.	.	.	.
O=S1(=O)CCN2C=C(Br)C=C(Br)C2=N1	.	.	.	.	.
Cn1c(CN2CCCCC2)nc2cc(NC(=O)c3ccc(F)cc3)ccc21	.	.	.	.	.
Cc1cc(NCCCN2CCOCC2)n2ncc(-c3ccc(Cl)cc3)c2n1	23672	.	.	?	.
COc1ccccc1NC(=O)c1cc(Cl)ccc1NC(=O)c1ccco1	.	.	.	.	.
Cc1nn(C(=O)c2cccnc2)c(C)c1C	20525	.	.	.	.
CCOc1ccc(C2C(C#N)=C(N)SC(N)=C2C#N)cc1OCC	.	/	.	.	.
CCOC(=O)c1cccnc1SCc1cc(=O)n2ccccc2n1	.	.	.	.	.
O=C(O)CC(C(=O)NC1CCCCC1)C1CCCO1 (centres undefined)	22137	.	.	.	.
CCOC(=O)c1cc(-c2ccc(OC)cc2)nc2c1c(C)nn2CCC#N	20850	.	.	?	.
Cc1cc(C)cc(NS(=O)(=O)c2ccc3oc(=O)ccc3c2)c1	23250	.	.	.	.
CCOC(=O)c1cnn(-c2nc(-c3ccccc3F)cs2)c1C(F)(F)F	19894	.	.	?	.
CCCCOc1ccc(OCCSc2nc3ccccc3n2CC(=O)O)cc1	.	.	?	.	.
CCN(CC)C(=O)CSc1nc2ccccc2c(=O)n1OC	.	.	.	.	.
O=S(=O)(c1ccc(N2CC=C(c3ccccc3)CC2)nc1)N1CCCC1	24332	.	.	?	.
Cc1cc(OCC(=O)Nc2cc(S(=O)(=O)N3CCOCC3)ccc2N2CCCC2)ccc1C(C)C	.	/	.	.	.
Cc1ccc(C(=O)CN(C(=O)c2ccc(Cl)c(Cl)c2)N2C(=O)C3CCCCC3C2=O)cc1 (centres undefined)	.	.	.	.	.
Nc1cc(=O)[nH]c(SCc2ccccc2Cl)n1	.	.	.	.	.
CC(=O)Nc1cccc(C(=O)OC(C(=O)c2ccc(C)cc2)c2ccccc2)c1 (centres undefined)	?	.	.	.	.
COC(CNC(=O)C1CC(=O)N(CCc2ccccc2)C1)OC (centres undefined)	20271	.	.	.	.
FC(F)(F)c1cccc(CN2CCCCCC2)c1	24319	.	.	.	.
Cc1c(CCC(=O)NCCCn2ccnc2)c(=O)oc2c(C)c3occ(C(C)(C)C)c3cc12	.	.	.	.	.
CCOC(=O)C(C)Sc1ncc(OC)c(Sc2ccc(Cl)cc2)n1 (centres undefined)	24632	.	.	.	.
COC(=O)C1=C(c2ccc(C(C)=O)cc2)C[C@@H]2CC[C@H]1N2C(=O)N1CCCCC1	.	/	.	.	.
CCN1CCN(C(c2cccs2)C(C)NC(=O)c2ccco2)CC1 (centres undefined)	23437	.	.	.	.
SMILES	Bead autofluor	SARS 3CLpro inh	BoNT F protease	BoNT A protease	Anthrax LF prot
CC(=O)Nc1ccc(NC(=O)CCSCCc2ccccn2)cc1	.	.	.	.	.
CC(Oc1cccnc1[N+](=O)[O-])C(=O)Nc1ccc(F)cc1 (centres undefined)	.	/	.	.	.
COC(=O)C1=C(C)NC(=O)NC1c1ccc(OC)c(OC)c1 (centres undefined)	.	/	.	.	.
CC(C)(C)c1ccc(C(=O)N2CCC(C(=O)NCC3CCCO3)CC2)cc1 (centres undefined)	22225	.	.	.	.
COc1ncccc1C(=O)NCC(CC(=O)O)c1ccccc1 (centres undefined)	16335	.	.	.	.
O=C(CCN1C(=O)c2ccccc2C1=O)Nc1sc2c(c1C(=O)NCc1ccco1)CCCC2	23594	.	.	?	.
Cn1ccnc1Sc1nc(Nc2cccc(Cl)c2)nc(N2CCOCC2)n1	22665	.	.	.	.
CN(C)C(=O)CSc1nnc(CCN)o1	22720	.	.	.	.
Cc1ccc(C(=O)CN(C(=O)c2ccc(Cl)c(Cl)c2)N2C(=O)C3CCCCC3C2=O)cc1C (centres undefined)	20975	.	.	?	.

Compound activity from PubChem BioAssay.
